Rows were chosen to be rich in hits. Some 19% of all compounds tested hit in one or more screens of this group.
Shiga inhibitor – A qHTS for Small Molecule Inhibitors of Shiga Toxin | 9.2% of 290,000 active | Vero cells, Shiga toxin protein synthesis inhibition reporter | inhibition, % at 38.7 µM; in the data active means inhibition mostly above about 28%, no sharp cut-off; inactive means mostly below about 43%
Pf growth 96h – Primary qHTS for delayed death inhibitors of the malarial parasite plastid, 96 hour incubation | P. falciparum luciferase reporter growth, 96 h | Potency, µM (highest dose often 28.7 µM), actives largely listed as inhibitors | 6.9% of 320,000 active | AID 504834, 2011
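P. falciparum expressing integrated firefly luciferase grown in erythrocytes (2% hematocrit, 0.05% parasitemia final) with compounds for 96 hours at 37 C, 5% CO2. Growth inhibition read as loss of luminescence after adding luciferase detection reagent.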
CHX counter – Cycloheximide Counterscreen for Small Molecule Inhibitors of Shiga Toxin. cell reporter, cycloheximide protein synthesis inhibition counterscreen. max response, %. 12% of 300,000 active. AID 2314, 2010; in the data active means max response mostly above about 13%, no sharp cut-off; inactive means mostly below about 14%; further: read at 38.3 µM for the half of the compounds with a filed dose
AMA1 RON2 block – qHTS for Inhibitors of AMA1-RON; Towards Development of Antimalarial Drug Lead: Primary Screen. 0.2% of 360,000 active. Potency, µM (doses to about 58.2 µM), actives largely listed as inhibitors. Plasmodium falciparum AMA1 (3D7) - RON2 peptide interaction. AID 720542, 2013. AlphaScreen AMA1-biotinylated RON2 peptide binding; further: nearly all actives have a fitted effect of over 45% in size
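AMA1 (3D7) with his tag at 25 nM final met compounds first, then biotinylated RON2 peptide at 25 nM; detection used donor plus acceptor beads, 10 µg/mL apiece, read by AlphaScreen after 30 min at room temperature.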
Pf growth 48h – Primary qHTS for delayed death inhibitors of the malarial parasite plastid, 48 hour incubation | 5.9% of 310,000 active | P. falciparum luciferase growth in erythrocytes, 48 h | Potency, µM (top dose mostly 28.7 µM), usual class: inhibitors
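Growth was read as firefly luciferase luminescence after a 48 h, 37 C, 5% CO2 exposure of compounds to reporter-bearing P. falciparum cultures (0.1% parasitemia, 2% hematocrit final) in Albumax-supplemented RPMI 1640.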
SARS PLpro yeast – qHTS of Yeast-based Assay for SARS-CoV PLP | S. cerevisiae expressing SARS-CoV PLpro, growth rescue | Potency, µM (top dose mostly 32.9 µM), hits mostly activators | 0.19% of 330,000 active; calls by dose curve; further: nearly all actives have a fitted effect of over 55% in size
Hits are given with their value; n = inactive; u = inconclusive; x = no result given; + = active, no number; [ ] = another dose, or the depositor's remark. Unless noted, the call rests on the fitted dose curve; in most records, active means well fitted curve in the direction sought with a large enough effect; inconclusive means small, poorly fitted or top-dose-only effect, or another doubt; inactive means no such curve, though single readings can be large; an effect the other way counts as inactive or inconclusive.

SMILES | Shiga inhibitor | Pf growth 96h | CHX counter | AMA1 RON2 block | Pf growth 48h | SARS PLpro yeast
Nc1ccc(O)cc1C(=O)OCC(=O)c1ccc(C2CCCCC2)cc1 | 145 | n | 61 | n | n | n
COc1ccc(C2CC(C(F)(F)F)n3nc(C(=O)N(C)Cc4cn(C)nc4C)c(Cl)c3N2)cc1 (configuration not stated) | n | n | n | n | 15µM | n
O=C(Cc1ccccc1)Nc1sc2c(c1C(=O)Nc1cccc(Cl)c1)CCCC2 | n | x | n | x | x | x
Cc1ccc(O)c(C(=O)CC(=O)c2cccc(F)c2)c1 | 61 | x | 38 | n | u | n
COc1ccc(-c2csc(Nc3cccnc3)n2)cc1OC | + | n | n | n | u | n
CCCCCOc1ccc(Br)cc1CSC(=N)N | n | u | n | n | 10µM | n
COc1ccc(CCNC(=O)CCS(=O)(=O)c2ccc3c(c2)oc(=O)n3C)cc1OC | n | 4.1µM | n | n | u | n
O=C1NC(CCO)C(=O)NC1CCO (configuration not stated) | x | x | x | n | x | x
O=C(Nc1cccnc1)c1cc2cc(Br)ccc2o1 | x | u | 22.3 | n | n | n
Cc1ccc(C(=O)Nc2ccc(N3CCOCC3)nc2N2CCOCC2)cc1 | n | n | n | n | n | n
O=C(O)CCCC(=O)N1N=C(c2ccccc2)CC1c1ccc2nccnc2c1 (configuration not stated) | n | 3.7µM | n | n | n | n
Cc1ccc(S(=O)(=O)Nc2ccc(O)c3ccccc23)c(C)c1 | n | n | n | n | n[0.00184 µM] | n
CCCCCC(=O)N1C[C@H](n2cc(COC(=O)c3ccccc3)nn2)[C@@H](O)C[C@@H]1c1ccc(OC)cc1 | x | x | x | n | x | x
COc1ccc(OC)c(-c2cc(C(=O)N3CCCc4ccccc43)no2)c1 | n | u | n | n | u | n
CC1CN(C(=O)C(Sc2ccccc2)c2ccccc2)CC(C)O1 (configuration not stated) | n | 10µM | n | n[11.6 µM] | n | u
O=C(Nc1ccc(Oc2ccsc2C(=O)O)cc1)c1ccccc1F | n | n | n | n | x | n
CC(C)c1nc(SCC(=O)Nc2ccc(N(C)C)cc2)c2ccccc2n1 | n | n | n | u | 11.7µM | n
COc1ccc(C(=O)Oc2cc(/C=N/NC(N)=S)ccc2OC)cc1 | n | n | n | n | n | u
CSCC[C@H](NC(=O)C(C)(C)Oc1ccc(Cl)cc1)c1nc2ccccc2[nH]1 | n | 10.4µM | n | n | u | n
CCOC(=O)c1cnc2nc[nH]n2c1=O | n | n | n | n | n | n
Cc1ccc(-c2c[n+](CC(=O)Nc3ccc(C)cc3C)c3n2CCC3)cc1 | n | u | n | n | u | n
COc1cccc(C=C2Cc3ccccc3C2=O)c1 | x | x | x | n | x | x
Cc1cccc([C@H]2[C@@H]3C=CCC[C@@H]3C(=O)N2Cc2ccccc2)c1 | n | x | n | n | x | n
Cc1cnn(C(=S)NCc2ccc(Cl)cc2)c1 | n | n | n | n | u | n
CN(Cc1ccccc1)C(=O)COC(=O)CCC(=O)c1ccc(Cl)cc1 | x | x | x | n | x | n
SMILES | Shiga inhibitor | Pf growth 96h | CHX counter | AMA1 RON2 block | Pf growth 48h | SARS PLpro yeast
CC(=O)c1cccc(NC(=O)N2CCC(NC(=O)c3ccco3)CC2)c1 | n | n | n | n | n | n
O=c1ccn([C@@H]2O[C@H](CNCc3ccccc3OCc3ccc(Cl)cc3Cl)[C@@H](O)[C@H]2O)c(=O)[nH]1 | x | x | x | n | x | x
CN1CCN(NC(=O)c2cc(Br)ccc2Cl)CC1 | n | n | n | n | n | n
COc1cc(C2=NOC(C(=O)N3CCCc4ccccc43)C2)cc(OC)c1OC (configuration not stated) | n | n | n | n | n | n
Cc1cc(C)n(-c2nc3ccccc3c(=O)n2OCC#N)n1 | 115.1 | 0.37µM | 38.3 | n | 1.31µM | n
O=C(NC(=S)Nc1cccnc1Cl)c1ccc(F)cc1 | 83 | n | 49 | n | n | n
O=C(NCCc1ccc(F)cc1)C1CCCO1 (configuration not stated) | n | u | n | n | n | n
COc1ccc(C(=O)c2[nH]c(N)c(C(=O)NCCc3c[nH]c4ccccc34)c2-c2ccc(Br)cc2)cc1 | x | x | x | n | x | x
N#CCCN1CCN(C(=S)c2ccc(-c3cccc(Cl)c3)o2)CC1 | 103 | x | 45 | u | n | n
C=CCNC(=S)N1CCC(C(=O)c2ccc(Cl)cc2)CC1 | n | 9.3µM | n | n | n | n
COC(=O)c1ccc(CSc2nc3c(c(=O)n2-c2ccccc2)SCC3)o1 | n | u | n | n | 10µM | n
Clc1ccsc1-c1csc(-c2cccnc2)n1 | n | u | 33.2 | n | x | n
CCCCn1c(N)c(N(CC)C(=O)c2cc3c(s2)CCCCC3)c(=O)[nH]c1=O | x | n | x | n | n | n
O=C(Nc1ccc(Cl)cc1[N+](=O)[O-])c1ccc2c(c1)OCCO2 | 67 | u | 40 | n | n | n
COC(=O)c1cccc(NC(=O)c2cccnc2C(=O)O)c1C | 59 | n | 29 | n | n | n
O=C(NC(=S)Nc1ncccn1)c1ccc(Cl)cc1Cl | 127 | u | 30 | n | n | n
O=C(Oc1ccc(Cl)c2ccccc12)N1CCCCC1 | 71.9 | u | 32.1 | n | x | u
COc1ccc(-n2c(SC3CCOC3=O)nc3ccccc3c2=O)cc1Cl (configuration not stated) | n | n | n | n | n | n
Cc1cccc(C)c1NC(=O)C[n+]1cc(-c2ccccc2)n2c1CCC2 | n | 12µM | n | n | u | n
CCOC(=O)COn1c(-n2nc(C)cc2C)nc2ccccc2c1=O | n | 1.47µM | n | n | 3.7µM | n
CC(C)(C)NC(=O)/C=C/c1ccc(C(F)(F)F)cc1 | 96 | n | 76 | n | n | n
COc1ccc(-c2nnc3n2N=C(c2c(OC)cccc2OC)CS3)cc1 | n | x | n | x | x | x
COc1ccc(F)cc1S(=O)(=O)Nc1ccc(C)cc1 | n | n | n | n | n | n
O=C(CN1CCCCCC1)N/N=C/c1cccc(Cl)c1 | n | n | n | n | n | n
CCCNC(=O)c1nc(C)n(-c2cc(Cl)ccc2Cl)n1 | n | n | n | n | n | n

From PubChem
